These results are taken from PubChem BioAssay.

A short description of experiment [1]: antimalarial activity against Dd2 strain (AID 2302;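 active means growth inhibition above 50% at the single 2 µM test dose, taken to imply half-maximal potency below 2 µM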;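 further: 0% = DMSO untreated growth and 100% = chloroquine plus artemisinin killed control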). Conditions: P. falciparum Dd2 in RBCs, LDH growth readout, 72 h; at 2 µM; hits give high values.
Experiment [2] can be described thus: HepG2 cytotoxicity, primary screen, cytotoxicity control for P. falciparum antimalarial project, cell-based, ATP luminescence (AID 2303;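 active means inhibition above 50%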;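 further: 0% = DMSO wells and 100% = digitonin-killed cells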). Conditions: HepG2 viability, 24-48 h, at 10 µM, hits give high values.
Experiment [3] concerns the target L-lactate dehydrogenase (Plasmodium falciparum (isolate CDC / Honduras)) (UniProt Q27743). Description: PfLDH activity inhibition – cell lysate, 3D7 strain, counter-screen for P. falciparum growth inhibition project (AID 2304).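 Further: 0% = vehicle and 100% = reference inhibitor.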 The following applies: P. falciparum 3D7 crude extract, LDH APAD/NBT absorbance; at 2 µM; hits give high values. (A counterscreen serves to expose hits that act by an unwanted route or on another target.)

Experiment [4] can be described thus: inhibition of 3D7 malaria parasite growth – strain 3D7 (AID 2306).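 Further: 0% = DMSO wells and 100% = chloroquine plus artemisinin control wells.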 Conditions: P. falciparum 3D7 erythrocytic growth, LDH absorbance, 72 h; at 2 µM; hits give high values.
Experiment [5] concerns the target Plasmodium falciparum protein kinase 6 (PK6, PF3D7_1337100) (UniProt Q8IDW1). As to the kind of experiment: PfPK6 kinase inhibitors, biochemical, TCAMS library (AID 1159586). Conditions: recombinant PfPK6, Kinase-Glo ATP depletion luminescence. (In general: In Kinase-Glo more light means more ATP remaining.)
Experiment [6] addresses Protein kinase 7 (PK7), Plasmodium falciparum 3D7 (PF3D7_0213400) (UniProt Q7YTF7). Description: inhibition of Plasmodium PK7 catalytic activity – biochemical, TCAMS antimalarial set, Kinase-Glo luminescence (AID 1159587). Conditions: recombinant PfPK7, Kinase-Glo ATP depletion luminescence.
Experiment [7] has as its target Calcium-dependent protein kinase 4 (Plasmodium falciparum (isolate 3D7)) (UniProt Q8IBS5). As to the kind of experiment: PfCDPK4 kinase inhibitors, biochemical, TCAMS library (AID 1159588; cut-off not given, nearly all actives have IC50 up to about 0.91 µM). The following applies: recombinant PfCDPK4, Kinase-Glo ATP depletion luminescence.

Values without a mark were called inactive. For some of these results: Results with a measured potency or affinity are listed apart. The source made the active and inactive calls. Unless noted, how the calls were made is not given here.

Plasmodium falciparum protein kinase 6 (PK6, PF3D7_1337100), sequence (Q8IDW1 1-305): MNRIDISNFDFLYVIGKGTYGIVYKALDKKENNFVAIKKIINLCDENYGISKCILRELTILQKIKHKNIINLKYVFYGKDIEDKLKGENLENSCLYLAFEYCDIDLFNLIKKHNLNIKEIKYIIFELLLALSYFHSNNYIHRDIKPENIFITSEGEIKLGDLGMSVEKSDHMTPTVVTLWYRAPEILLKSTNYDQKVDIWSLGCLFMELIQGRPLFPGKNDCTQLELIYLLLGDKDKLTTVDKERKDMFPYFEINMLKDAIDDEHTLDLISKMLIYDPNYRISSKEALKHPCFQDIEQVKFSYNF
Calcium-dependent protein kinase 4 (Plasmodium falciparum (isolate 3D7)), sequence (Q8IBS5 whole entry, looked up): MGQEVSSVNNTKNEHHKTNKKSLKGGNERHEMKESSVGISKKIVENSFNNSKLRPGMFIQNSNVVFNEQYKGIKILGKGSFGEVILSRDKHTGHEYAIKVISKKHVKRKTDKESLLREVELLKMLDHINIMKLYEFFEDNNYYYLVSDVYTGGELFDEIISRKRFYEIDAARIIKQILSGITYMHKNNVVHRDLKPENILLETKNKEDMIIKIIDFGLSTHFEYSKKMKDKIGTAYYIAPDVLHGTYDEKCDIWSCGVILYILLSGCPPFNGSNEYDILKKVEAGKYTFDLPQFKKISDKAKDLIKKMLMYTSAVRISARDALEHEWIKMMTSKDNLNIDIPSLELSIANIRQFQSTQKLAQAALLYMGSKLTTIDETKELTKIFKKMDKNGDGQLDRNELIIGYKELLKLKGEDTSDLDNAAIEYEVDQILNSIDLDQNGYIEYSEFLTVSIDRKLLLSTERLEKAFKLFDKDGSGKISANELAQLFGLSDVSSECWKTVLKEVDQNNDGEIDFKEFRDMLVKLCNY
L-lactate dehydrogenase (Plasmodium falciparum (isolate CDC / Honduras)), sequence (Q27743 whole entry, looked up): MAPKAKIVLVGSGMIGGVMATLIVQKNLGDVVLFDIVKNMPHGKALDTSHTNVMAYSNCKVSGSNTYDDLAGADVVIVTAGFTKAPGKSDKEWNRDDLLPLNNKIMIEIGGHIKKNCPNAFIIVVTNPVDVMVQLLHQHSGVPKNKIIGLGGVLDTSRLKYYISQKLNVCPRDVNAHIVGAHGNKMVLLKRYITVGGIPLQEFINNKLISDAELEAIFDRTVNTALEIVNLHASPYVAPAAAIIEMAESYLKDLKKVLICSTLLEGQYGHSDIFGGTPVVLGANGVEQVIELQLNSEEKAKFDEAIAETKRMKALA
Protein kinase 7 (PK7), Plasmodium falciparum 3D7 (PF3D7_0213400), sequence (Q7YTF7 1-343): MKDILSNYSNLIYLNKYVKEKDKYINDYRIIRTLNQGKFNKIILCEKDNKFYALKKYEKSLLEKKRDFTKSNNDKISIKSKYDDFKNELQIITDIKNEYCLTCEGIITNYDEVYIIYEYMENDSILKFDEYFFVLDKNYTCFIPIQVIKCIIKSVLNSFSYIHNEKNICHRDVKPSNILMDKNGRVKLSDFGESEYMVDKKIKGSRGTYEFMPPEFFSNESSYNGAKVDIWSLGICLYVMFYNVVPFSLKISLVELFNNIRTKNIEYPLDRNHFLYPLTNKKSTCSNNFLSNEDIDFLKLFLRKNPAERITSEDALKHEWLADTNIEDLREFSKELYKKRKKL

As usually defined, the inhibition is the change of the read-out against control, counted positive when it falls. With `CCCN1CCN(CCNC(=O)c2cccc(Nc3nccc(Nc4ccc(Oc5ccccc5)cc4)n3)c2)CC1`, the growth inhibition in experiment [1] is 96% (active); in experiment [4] it was 99% (active). For the same compound, the inhibition was 56% (active) in experiment [2] and -7% in experiment [3]. Moreover, the result in experiment [5], in experiment [6] and in experiment [7] was inactive.

Turning to `CCNC(=O)Nc1ccc(-c2cnc(N)c(-c3nc4ccc(OC)cc4[nH]3)c2)cc1`, the growth inhibition is 43% in experiment [1] and 100% (active) in experiment [4]. The inhibition is 51% (active) in experiment [2] and 1% in experiment [3]. Moreover, the outcome in experiment [5], in experiment [6] and in experiment [7] was inactive.

Take `CN(C)CCOc1ccc(-c2cc(-c3ccc(Cl)c(O)c3)c(-c3ccnc(N)n3)o2)cc1`: the growth inhibition in experiment [1] is 95% (active); in experiment [4], 100% (active). The values for the inhibition in experiment [2] and in experiment [3] were 43% and 2%, respectively. Further, the outcome in experiment [5], in experiment [6] and in experiment [7] was inactive.

On to `Cc1cccc(Nc2nc(NCCCCN)nc3cc[nH]c(=O)c23)c1`, for which the growth inhibition is 97% (active) in experiment [1] and 98% (active) in experiment [4]. For the same compound, the inhibition in experiment [2] is 34%; in experiment [3] it was 0%. In addition, the result in experiment [5] and in experiment [6] was inactive.

Regarding `COc1ccc(-c2cnc3ccc(N4CCCC4)nn23)cc1OC`, the growth inhibition in experiment [1] and in experiment [4] was 98% (active) throughout. In addition, the inhibition in experiment [2] was 40%; in experiment [3], 0%. The result in experiment [5], in experiment [6] and in experiment [7] was inactive.

Turning to `CCn1c(-c2nc(-c3ccnc(N4CCN(C)CC4)c3)cnc2N)nc2cc(S(C)(=O)=O)ccc21`, the growth inhibition in experiment [1] is 76% (active); in experiment [4], 101% (active). Also, the inhibition in experiment [2] is 44%; in experiment [3], -1%. Moreover, the outcome in experiment [5], in experiment [6] and in experiment [7] was inactive.

In the case of `CCn1c(-c2nonc2N)nc2c(-c3cccc(Cl)c3)ncc(OCCCNCCc3cnc[nH]3)c21`, the growth inhibition in experiment [1] was 98% (active); in experiment [4] it was 101% (active). In addition, the results for the inhibition in experiment [2] and in experiment [3] were 16% and -3%, respectively. Further, the outcome in experiment [5] and in experiment [6] was inactive.

Consider `CN(C)CCNCc1ccc(-c2ccc3c(Nc4ccc(Oc5ccccc5)cc4)ccnc3c2)o1`, for which the growth inhibition is 99% (active) in experiment [1] and 100% (active) in experiment [4]. Also, the inhibition is 19% in experiment [2] and 2% in experiment [3]. Also, the result in experiment [5], in experiment [6] and in experiment [7] was inactive.

In the case of `Cc1ccc(Nc2nccc(Nc3ccc4c(c3)nc(Nc3cc(C(C)(C)C)on3)n4C)n2)cc1S(C)(=O)=O`, the growth inhibition in experiment [1] is 99% (active); in experiment [4], 100% (active). For the same compound, the figures for the inhibition in experiment [2] and in experiment [3] were 30% and -5%, respectively. For the same compound, the outcome in experiment [5], in experiment [6] and in experiment [7] was inactive.

`c1ccc(Oc2ccc(Nc3ccnc(Nc4ccc(OCCN5CCCCC5)cc4)n3)cc2)cc1`: the growth inhibition in experiment [1] was 66% (active); in experiment [4] it was 97% (active). The inhibition in experiment [2] was 23%; in experiment [3], -2%. The outcome in experiment [5], in experiment [6] and in experiment [7] was inactive.

In the case of `CCn1c(-c2nonc2N)nc2c(-c3ccccc3)ncc(OCCCCNCCc3ncc[nH]3)c21`, the growth inhibition in experiment [1] was 42%; in experiment [4], 92% (active). The figures for the inhibition in experiment [2] and in experiment [3] were 34% and -1%, respectively. Besides, the outcome in experiment [5] and in experiment [6] was inactive.

Take `O=C(NCCN1CCC(c2ccncc2)CC1)c1cccc(Nc2nccc(Nc3ccc(Oc4ccccc4)cc3)n2)c1`: the growth inhibition in experiment [1] is 91% (active); in experiment [4], 101% (active). Also, the inhibition was 60% (active) in experiment [2] and -3% in experiment [3]. Further, the result in experiment [5], in experiment [6] and in experiment [7] was inactive.

Turning to `CC(C)(CNC(=O)C1CCN(CCOc2ccc(F)c(F)c2)CC1)c1nc(-c2ccc(Cl)c(O)c2)c(-c2ccncc2)[nH]1`, the growth inhibition in experiment [1] is 19%; in experiment [4], 101% (active). Also, the inhibition is 41% in experiment [2] and -1% in experiment [3]. Moreover, the result in experiment [5], in experiment [6] and in experiment [7] was inactive.

For the compound `CC(C)(CN)c1nc(-c2ccc(Cl)c(O)c2)c(-c2ccncc2)[nH]1`, the figures for the growth inhibition in experiment [1] and in experiment [4] were 98% (active) and 97% (active), respectively. The inhibition was 34% in experiment [2] and 0% in experiment [3]. Also, the result in experiment [5], in experiment [6] and in experiment [7] was inactive.

With `CN(C)Cc1ccc(-c2ccc3c(Nc4ccc(Cl)cc4F)ccnc3c2)o1`, the growth inhibition in experiment [1] is 99% (active); in experiment [4] it was 100% (active). Besides, the inhibition in experiment [2] was 13%; in experiment [3] it was -3%. The result in experiment [5], in experiment [6] and in experiment [7] was inactive.

Consider `CCn1c(-c2nonc2N)nc2c(-c3cccc(NC(=O)Nc4cccc(Cl)c4)c3)ncc(OCCCN)c21`, for which the growth inhibition in experiment [1] is 78% (active); in experiment [4], 91% (active). The inhibition in experiment [2] is 9%; in experiment [3], -1%. For the same compound, the result in experiment [5] and in experiment [6] was inactive.

Consider `Oc1cc(Nc2ccnc3cc(I)ccc23)c(F)cc1Cl`, for which the growth inhibition is 77% (active) in experiment [1] and 92% (active) in experiment [4]. Also, the inhibition in experiment [2] and in experiment [3] was -3% in each case. For the same compound, the outcome in experiment [5], in experiment [6] and in experiment [7] was inactive.

Take `CN1CCN(c2ccc(Nc3nccc(-c4c(-c5cccc(NC(=O)c6c(F)cccc6F)c5)nn5ccccc45)n3)cc2)CC1`: the growth inhibition in experiment [1] and in experiment [4] was 98% (active) each time. Further, the inhibition in experiment [2] is 86% (active); in experiment [3], -3%. Moreover, the outcome in experiment [5] and in experiment [6] was inactive.

As to `CCn1c(-c2nonc2N)nc2c(-c3cccc(NC(=O)Nc4cccc(C#N)c4)c3)ncc(OCCCN)c21`, the growth inhibition in experiment [1] is 80% (active); in experiment [4] it was 92% (active). In addition, the inhibition was 37% in experiment [2] and 0% in experiment [3]. The outcome in experiment [5] and in experiment [6] was inactive.

As for `O=C(Nc1c(F)cccc1F)c1cccc(-c2nn3ccccc3c2-c2ccnc(Nc3cccc(-c4cnco4)c3)n2)c1`, the values for the growth inhibition in experiment [1] and in experiment [4] were 94% (active) and 95% (active), respectively. The inhibition was 96% (active) in experiment [2] and -6% in experiment [3]. Also, the outcome in experiment [5] and in experiment [6] was inactive.
